# Values joined by “and” are separate entries in the source; they are usually repeats but may differ in a detail not shown here. Equal values may be shown once. Inconclusive results are not listed. Active and inactive are the calls of the source. Calls follow the shape of the dose curve; as a rule, active = well fitted cell-killing curve with a large enough effect in the repeat runs; inconclusive = weak or mixed curves, or effect the other way; inactive = no such curve, though single readings can be large or run the other way.
# Test: qHTS assay to identify small molecule antagonists of the glucocorticoid receptor (GR) signaling pathway - cell viability counter screen (AID 720693); also: nearly all actives have a fitted effect of over 55% in size
# Conditions: GR-bla HeLa viability, CellTiter-Glo luminescence, 18 h, with 5 nM dexamethasone present; series mostly up to 58.5 µM
# Potency is read from the fitted curve at half-maximal effect.
row,SMILES,Potency
1,CC(C)(C)C1CCC(=O)CC1,inactive
2,CCO[C@@H]1O[C@H](C(COCc2ccccc2)OCc2ccccc2)[C@H](OCc2ccccc2)[C@H]1O (stereo not given in full),inactive
3,CCCCN(CCCC)CC(O)c1cc(Cl)cc2c1-c1ccc(Cl)cc1/C2=C/c1ccc(Cl)cc1 (stereo not given),inactive
4,CC(C)(C)c1csc(-c2cc3cc(OCc4ccccc4CC(=O)O)ccc3o2)n1,49 µM (active)
5,CCCC[P+](C)(CCCC)CCCC,inactive
6,COc1cc(S(=O)(=O)O)c(C)cc1N=Nc1c(O)ccc2cc(S(=O)(=O)O)ccc12,inactive
7,CCC(CC)(CC(=O)Nc1cccc(/C=C/c2nc(C3CCC3)cs2)c1)C(=O)O,inactive
8,C=Cc1ccccc1C=C,inactive
9,CCCCCC(C)OC(=O)COc1ccc(Cl)c2cccnc12 (stereo not given),inactive
10,[Cl][Pt-2]([Cl])([Cl])[Cl],inactive
11,O=c1c(O)c(-c2ccc(O)cc2O)oc2cc(O)cc(O)c12,inactive
12,Sc1nc2ccccc2s1,inactive
13,Clc1nnc(Cl)c2ccccc12,inactive
14,CC1(C)CCC[C@]2(C)[C@H]3CC(=O)O[C@]3(C)CC[C@@H]12,inactive
15,CCN(CC)c1ccc2c(-c3ccc(S(=O)(=O)O)cc3S(=O)(=O)[O-])c3ccc(=[N+](CC)CC)cc-3oc2c1,inactive
16,S=c1nccc[nH]1,inactive
17,CC[C@H](C)COC(=O)/C=C/c1ccc(N=Cc2ccc(OC)cc2)cc1,inactive

# Test: qHTS assay for identifying genotoxic compounds that show differential cytotoxicity against isogenic chicken DT40 cell lines with known DNA damage response pathways - wild type cell line (AID 743012); also: nearly all actives have a fitted effect of over 60% in size
# Conditions: DT40 wild type chicken cells viability, CellTiter-Glo, 40 h; series mostly up to 68.4 µM
# How it was run: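 Using parental DT40 (300 cells/well), compounds delivered in DMSO incubate 40 h at 37 C/5% CO2. CellTiter-Glo reagent then stands 30 min at room temperature, and luminescence gives cell viability.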
row,SMILES,Potency
1,CCCCCC/C=C\CCCCCCCC(=O)O,inactive
2,COC(=O)C1=C(C)NC(C)=C(C(=O)OCCN2CCN(C(c3ccccc3)c3ccccc3)CC2)C1c1cccc([N+](=O)[O-])c1 (stereo not given),5.31 µM (active)
3,Cc1cccc2cccnc12,inactive
4,CCc1oc2ccccc2c1C(=O)c1cc(I)c(O)c(I)c1,29.8 µM (active)
5,Oc1ccccc1O,24.6 µM (active) and 30.6 µM (active)
6,CCN(CC)C(=O)c1cc(S(=O)(=O)Cc2ccccc2)c(N2CCC(c3ccccc3)CC2)cc1N(CC)CCN(C)C,5.96 µM (active) and 17 µM (active)
7,O=[N+]([O-])c1ccc(O)cc1C(F)(F)F,27.3 µM (active)
8,CC[N+](CC)(CC)CCOc1ccc(/C=C/c2ccccc2)cc1,944 nM (active) and 750 nM (active)
9,C=CC(=O)OCCOC(=O)C=C,7.7 µM (active)
10,CN1CCN2c3ccccc3Cc3ccccc3C2C1 (stereo not given),13.3 µM (active)
11,O=C1c2ccccc2C(=O)N1SC1CCCCC1,15.3 µM (active) and 5.45 µM (active)
12,C=CC(=O)Nc1cc2c(Nc3ccc(F)c(Cl)c3)ncnc2cc1OCCCN1CCOCC1,5.31 µM (active)
13,COC(=O)Nc1nc2ccc(C(=O)c3ccccc3)cc2[nH]1,0.285 µM (active)
14,Cc1cc(C)c(/C=C2\C(=O)Nc3ccccc32)[nH]1,inactive
15,COC1=C(OC)C(=O)C(CCCCCCCCCCO)=C(C)C1=O,8.41 µM (active)
16,Cc1c2ccccc2c(C)c2c1ccc1ccccc12,30.3 µM (active) and 3.06 µM (active)
17,Cc1cccc(C(=O)O)c1O,inactive
18,Cc1cc(C(C#N)c2ccc(Cl)cc2)c(Cl)cc1NC(=O)c1cc(I)cc(I)c1O (stereo not given),26.6 µM (active)

# Test: qHTS assay for identifying genotoxic compounds that show differential cytotoxicity against isogenic chicken DT40 cell lines with known DNA damage response pathways - Rev3 mutant cell line (AID 743014); also: nearly all actives have a fitted effect of over 55% in size
# Conditions: chicken DT40 Rev3-/- viability, CellTiter-Glo, 40 h; series mostly up to 68.4 µM
row,SMILES,Potency
1,CCCCCC/C=C\CCCCCCCC(=O)O,inactive
2,COC(=O)C1=C(C)NC(C)=C(C(=O)OCCN2CCN(C(c3ccccc3)c3ccccc3)CC2)C1c1cccc([N+](=O)[O-])c1 (stereo not given),8.41 µM (active)
3,Cc1cccc2cccnc12,inactive
4,CCc1oc2ccccc2c1C(=O)c1cc(I)c(O)c(I)c1,33.5 µM (active)
5,Oc1ccccc1O,19.6 µM (active) and 54.5 µM (active)
6,CCN(CC)C(=O)c1cc(S(=O)(=O)Cc2ccccc2)c(N2CCC(c3ccccc3)CC2)cc1N(CC)CCN(C)C,11.9 µM (active) and 13.5 µM (active)
7,O=[N+]([O-])c1ccc(O)cc1C(F)(F)F,27.3 µM (active)
8,CC[N+](CC)(CC)CCOc1ccc(/C=C/c2ccccc2)cc1,750 nM (active) and 668 nM (active)
9,C=CC(=O)OCCOC(=O)C=C,7.7 µM (active)
10,CN1CCN2c3ccccc3Cc3ccccc3C2C1 (stereo not given),26.6 µM (active)
11,O=C1c2ccccc2C(=O)N1SC1CCCCC1,6.85 µM (active) and 5.45 µM (active)
12,CC(C)=CCC1=C(O)c2ccccc2C(=O)C1=O,48.3 µM (active)
13,C=CC(=O)Nc1cc2c(Nc3ccc(F)c(Cl)c3)ncnc2cc1OCCCN1CCOCC1,8.41 µM (active)
14,CCCCCC(C)OC(=O)COc1ccc(Cl)c2cccnc12 (stereo not given),inactive
15,COC(=O)Nc1nc2ccc(C(=O)c3ccccc3)cc2[nH]1,0.32 µM (active)
16,CC1(C)CCC[C@]2(C)[C@H]3CC(=O)O[C@]3(C)CC[C@@H]12,61.1 µM (active)
17,COC1=C(OC)C(=O)C(CCCCCCCCCCO)=C(C)C1=O,13.3 µM (active)
18,Cc1c2ccccc2c(C)c2c1ccc1ccccc12,15.2 µM (active) and 2.73 µM (active)
19,Cc1cccc(C(=O)O)c1O,inactive
20,CC[C@H](C)COC(=O)/C=C/c1ccc(N=Cc2ccc(OC)cc2)cc1,61 µM (active)
